Measured values as given in PubChem BioAssay (Tox21).
Several values for one entry are separate records, joined by “and”; a condition that tells them apart may be missing. Identical values can stand only once. Records with an inconclusive call do not appear. A call without a number means that no potency is given here. Some compounds were tested as several samples or in several runs, with calls that do not always agree. Activity calls are given as the source filed them. Unless noted, calls come from the whole dose curve; as a rule, active = well fitted curve in the direction sought with a large enough effect in the repeat runs; inconclusive = weak or mixed curves; inactive = no such curve, though single readings can be large; an effect the other way counts as inactive or inconclusive.

Key:
[1] = qHTS assay to identify small molecule HDAC inhibitors - cell viability counter screen (AID 1259365); note: series mostly up to about 92 µM; nearly all actives have a fitted effect of over 50% in size
Method in brief: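 Wild-type HCT-116 cells, 1,500/well, cultured overnight, then compound-treated 2 h at 37 C. Viability measured as ATP luminescence with CellTiter-Glo after 30 min at room temperature.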

[2] = qHTS assay to identify small molecule agonists of the sonic hedgehog signaling (Shh) pathway - cell viability counter screen (AID 1259366); note: nearly all actives have a fitted effect of over 50% in size; note: potency is the fitted concentration of half-maximal effect
Method in brief: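 NIH/3T3-derived Gli1-Luc reporter cells, 2,000 per well, received compound after 4 h and were treated about 23 h at 37C. Viability measured in the same wells by CellTiter-Fluor fluorescence after 1 h.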

[3] = qHTS assay to identify small molecule antagonists of the sonic hedgehog signaling (Shh) pathway - cell viability counter screen (AID 1259367); note: nearly all actives have a fitted effect of over 55% in size; note: potency is the fitted concentration of half-maximal effect
Method in brief: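 Viability was read by CellTiter-Fluor fluorescence in the same wells, reagent added 23 hr into compound treatment and incubated 1 hr at 37C. The 3T3 Gli1-Luc reporter cells (2,000/well) received conditioned medium after compound and ran 24 hr.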

[4] = qHTS assay to identify small molecule agonists of the sonic hedgehog signaling (Shh) pathway (AID 1259368; calls by dose curve;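 note: NIH/3T3-derived 3T3Gli1-Luc cells carrying a stable Gli1-driven firefly luciferase reporter; series mostly up to about 92 µM; nearly all actives have a fitted effect of over 15% in size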)
Method in brief: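 Read-out: firefly luciferase luminescence from a Gli1 response element reporter stably integrated in NIH/3T3-derived 3T3Gli1-Luc cells, measured 30 min at room temperature after reagent addition. Compound exposure lasted 24 hr at 37 C, 5% CO2.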

[5] = qHTS assay to identify small molecule antagonists of the sonic hedgehog signaling (Shh) pathway (AID 1259369; calls by dose curve; note: nearly all actives have a fitted effect of over 45% in size; note: potency is the fitted concentration of half-maximal effect)
Method in brief: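 Luminescence readout: firefly Luc under Gli1 response element in 3T3Gli1-Luc cells (NIH/3T3 clone). Antagonist mode, stimulation by conditioned medium; compound exposure 24hr at 37 C, 5% CO2.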

[6] = molecular target: Estrogen receptor beta (Homo sapiens) (UniProt Q92731); test: qHTS assay to identify small molecule agonists of the estrogen receptor beta (ER-beta) signaling pathway (AID 1259377; active = well fitted activation curve with a large enough effect in the signal ratio in the repeat runs, not every such curve was filed as active; the % refers to the signal ratio)
Method in brief: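 ER-beta-UAS-bla HEK293T cells in medium with 2% charcoal-stripped FBS were exposed to compounds for 16 h at 37C. Beta-lactamase reporter activity was read as fluorescence after 2 h with LiveBLAzer B/G FRET substrate at room temperature.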

[7] = molecular target: Estrogen receptor beta (Homo sapiens) (UniProt Q92731); test: qHTS assay to identify small molecule antagonists of the estrogen receptor beta (ER-beta) signaling pathway (AID 1259378; active = well fitted inhibition curve with a large enough effect in the signal ratio in the repeat runs, not every such curve was filed as active; the % refers to the signal ratio)
Method in brief: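 Antagonist mode: compounds added to beta-lactamase reporter HEK293T ER-beta-UAS cells stimulated with E2 (1nM final), 16 hr at 37C. LiveBLAzer B/G FRET substrate, 2 hours room temperature, fluorescence read-out.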

[8] = qHTS assay to identify small molecule agonists of the androgen receptor (AR) signaling pathway in the presence of an antagonist - cell viability counter screen (AID 1259379); note: nearly all actives have a fitted effect of over 25% in size; note: potency is the fitted concentration of half-maximal effect
Method in brief: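 Viability counter screen: CellTiter-Fluor fluorescence, measured in the same wells as the luciferase read-out. MDA-kb2 cells, 3,000/well, with nilutamide at 3.0uM final and compounds at 15 concentrations, 16 hr at 37C, 0% CO2.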

[9] = qHTS assay to identify small molecule agonists of the estrogen receptor beta (ER-beta) signaling pathway - cell viability counter screen (AID 1259380); note: nearly all actives have a fitted effect of over 30% in size
Method in brief: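 Luminescence read-out (CellTiter-Glo, 30 min, room temp) taken in the same wells as the beta-lactamase reporter assay; ER-beta-UAS-bla HEK293T cells exposed to DMSO-dissolved compounds for 16 hr at 37C in 2% charcoal-stripped FBS medium.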

[10] = qHTS assay to identify small molecule antagonists of the estrogen receptor beta (ER-beta) signaling pathway - cell viability counter screen (AID 1259382);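 note: HEK293T cells carrying ER-beta-UAS-bla reporter stimulated with estradiol; series mostly up to about 92 µM; nearly all actives have a fitted effect of over 55% in size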
Method in brief: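 Luminescent ATP read-out (CellTiter-Glo, 30 min, RT) taken in the same wells as the bla reporter assay. HEK293T ER-beta-UAS-bla cells in 2% charcoal-stripped FBS were exposed to compounds with 1nM E2 for 16 hr at 37C.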

[11] = qHTS assay to identify small molecule agonists or antagonists of the thyroid stimulating hormone receptor (TSHR) signaling pathway - wild type cell line counter screen (AID 1259384; calls by dose curve)
Method in brief: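 Counter screen in untransfected Hek293: compounds (15-point titration, triplicate) plus phosphodiesterase inhibitor Ro20-1724 added after 18 h plating; 30 min RT. Intracellular cAMP via competitive d2/cryptate immunoassay, 1 h incubation.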

[12] = molecular target: Thyrotropin receptor (Homo sapiens) (UniProt P16473); test: qHTS assay to identify small molecule antagonists of the thyroid stimulating hormone receptor (TSHR) signaling pathway (AID 1259385; calls by dose curve; note: nearly all actives have a fitted effect of over 20% in size)
Method in brief: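 Antagonist mode: compound-treated TSHR-expressing HEK293 cells were stimulated with 1.5 ng/mL TSH (final) in presence of Ro20-1724 for 30 min at RT. HTRF cAMP detection after 1 h; each compound tested at 15 concentrations, triplicate.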

[13] = qHTS assay to identify small molecule agonists of the estrogen receptor alpha (ER-alpha) signaling pathway in the presence of an antagonist - cell viability counter screen (AID 1259386);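 note: cells exposed to compounds for 22 h at 37 °C before the viability read; nearly all actives have a fitted effect of over 30% in size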; note: potency is the fitted concentration of half-maximal effect
Method in brief: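 Read-out: CellTiter-Fluor fluorescence after 1hr reagent incubation, measured in the same wells as the luciferase readout. VM7Luc4E2 cells were exposed to 15 compound concentrations with 10.0nM ICI-182,780 for 22hr at 37C.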

[14] = molecular target: Progesterone receptor (Homo sapiens) (UniProt P06401); test: qHTS assay to identify small molecule agonists of the progesterone receptor (PR) signaling pathway (AID 1346784; calls by dose curve; note: nearly all actives have a fitted effect of over 30% in size)
Method in brief: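 PR-UAS-bla HEK 293T cells (beta-lactamase reporter under UAS) in 2% charcoal-stripped FBS, dosed with 23 nL compound after 6 hr, incubated 16hr at 37C. LiveBLAzer B/G FRET substrate added, fluorescence read after 2 hours.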

[15] = molecular target: Progesterone receptor (Homo sapiens) (UniProt P06401); test: qHTS assay to identify small molecule antagonists of the progesterone receptor (PR) signaling pathway (AID 1346795; active = well fitted inhibition curve with a large enough effect in the signal ratio in the repeat runs, not every such curve was filed as active; the % refers to the signal ratio; note: potency is the fitted concentration of half-maximal effect)
Method in brief: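 PR-UAS-bla HEK293T cells with beta-lactamase reporter under UAS control, in 2% charcoal-stripped FBS, treated with compounds plus 1 nM promegestone (R5020, final) for 16 hr at 37C. Read-out: FRET beta-lactamase substrate fluorescence after 2 hr at room temperature.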

[16] = qHTS assay to identify small molecule antagonists of the progesterone receptor (PR) signaling pathway - cell viability counter screen (AID 1346798); note: series mostly up to about 92 µM; nearly all actives have a fitted effect of over 50% in size
Method in brief: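 PR-UAS-bla HEK293T cells, 3,000/well in 2% charcoal-stripped FBS medium, dosed with compounds plus R5020 agonist and incubated 16 h at 37C. Viability then measured in the same wells by CellTiter-Glo luminescence after 30 min at RT.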

[17] = qHTS assay to identify small molecule agonists of the progesterone receptor (PR) signaling pathway - cell viability counter screen (AID 1346799; calls by dose curve; note: nearly all actives have a fitted effect of over 45% in size)
Method in brief: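 Counter screen in the PR-UAS-bla HEK293T wells (2% charcoal-stripped FBS, 16 h compound exposure at 37 C) after the bla read. CellTiter-Glo added, 30 min at room temperature, luminescence read as cell viability.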

[18] = qHTS assay to identify small molecule antagonists of the TGF-beta/Smad signaling pathway - cell viability counter screen (AID 1346824); note: nearly all actives have a fitted effect of over 50% in size
Method in brief: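 Cytotoxicity counter-screen run in the same wells as the beta-lactamase Smad reporter read: CellTiter-Glo luminescence after 30 min at room temperature. HEK 293T SBE-bla cells had 5 hr compound exposure at 37 C with TGF-beta1 (0.25 ng/mL stock).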

[19] = molecular target: Estrogen receptor (Homo sapiens) (UniProt P03372); test: qHTS assay to identify small molecule agonists of the estrogen receptor alpha (ER-alpha) signaling pathway in the presence of an antagonist (AID 1259383; calls by dose curve; note: top concentration of the series differs between compounds; nearly all actives have a fitted effect of over 15% in size)
Method in brief: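 Luciferase luminescence (ONE-Glo, 30min at room temperature) measured in VM7Luc4E2 cells after 22hr compound exposure at 15 concentrations, with 10.0nM ICI-182,780 final present; cells express endogenous ER-alpha and carry four EREs upstream of luciferase.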

[20] = molecular target: Androgen receptor (Homo sapiens) (UniProt P10275); test: qHTS assay to identify small molecule agonists of the androgen receptor (AR) signaling pathway in the presence of an antagonist (AID 1259381; calls by dose curve; note: nearly all actives have a fitted effect of over 15% in size)
Method in brief: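 Luciferase read-out (ONE-Glo, 30min room temperature) in MDA-kb2 MMTV-reporter cells; agonist mode run in presence of AR antagonist nilutamide, 3.0uM final. Compounds tested as 15-point series, 16hr exposure at 37C, 0% CO2.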

Sequence of Androgen receptor (Homo sapiens) (P10275 whole entry, looked up): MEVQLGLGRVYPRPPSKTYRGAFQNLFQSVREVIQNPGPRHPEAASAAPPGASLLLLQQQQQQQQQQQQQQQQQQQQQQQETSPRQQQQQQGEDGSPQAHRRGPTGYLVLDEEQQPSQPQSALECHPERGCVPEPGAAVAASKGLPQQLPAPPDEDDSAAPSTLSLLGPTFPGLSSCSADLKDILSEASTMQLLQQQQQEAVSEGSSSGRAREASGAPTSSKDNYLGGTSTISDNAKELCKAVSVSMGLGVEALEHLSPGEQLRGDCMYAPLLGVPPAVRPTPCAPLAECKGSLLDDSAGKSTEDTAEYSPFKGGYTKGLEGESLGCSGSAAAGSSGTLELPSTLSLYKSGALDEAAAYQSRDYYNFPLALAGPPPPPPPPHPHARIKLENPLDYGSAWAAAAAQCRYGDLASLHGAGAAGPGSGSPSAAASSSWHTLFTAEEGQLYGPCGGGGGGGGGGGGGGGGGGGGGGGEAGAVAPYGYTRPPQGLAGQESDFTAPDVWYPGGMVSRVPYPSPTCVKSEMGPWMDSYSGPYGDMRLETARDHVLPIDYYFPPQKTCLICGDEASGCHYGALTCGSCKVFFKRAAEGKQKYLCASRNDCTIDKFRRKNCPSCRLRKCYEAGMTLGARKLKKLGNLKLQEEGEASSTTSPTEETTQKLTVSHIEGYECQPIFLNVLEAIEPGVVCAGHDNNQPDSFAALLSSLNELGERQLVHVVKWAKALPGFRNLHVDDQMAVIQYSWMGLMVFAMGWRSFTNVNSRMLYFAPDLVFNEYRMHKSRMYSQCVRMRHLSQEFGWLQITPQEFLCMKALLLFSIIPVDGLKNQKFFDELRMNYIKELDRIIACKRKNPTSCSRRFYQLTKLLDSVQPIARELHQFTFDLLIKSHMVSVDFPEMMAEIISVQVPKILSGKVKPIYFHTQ
Sequence of Progesterone receptor (Homo sapiens) (P06401 whole entry, looked up): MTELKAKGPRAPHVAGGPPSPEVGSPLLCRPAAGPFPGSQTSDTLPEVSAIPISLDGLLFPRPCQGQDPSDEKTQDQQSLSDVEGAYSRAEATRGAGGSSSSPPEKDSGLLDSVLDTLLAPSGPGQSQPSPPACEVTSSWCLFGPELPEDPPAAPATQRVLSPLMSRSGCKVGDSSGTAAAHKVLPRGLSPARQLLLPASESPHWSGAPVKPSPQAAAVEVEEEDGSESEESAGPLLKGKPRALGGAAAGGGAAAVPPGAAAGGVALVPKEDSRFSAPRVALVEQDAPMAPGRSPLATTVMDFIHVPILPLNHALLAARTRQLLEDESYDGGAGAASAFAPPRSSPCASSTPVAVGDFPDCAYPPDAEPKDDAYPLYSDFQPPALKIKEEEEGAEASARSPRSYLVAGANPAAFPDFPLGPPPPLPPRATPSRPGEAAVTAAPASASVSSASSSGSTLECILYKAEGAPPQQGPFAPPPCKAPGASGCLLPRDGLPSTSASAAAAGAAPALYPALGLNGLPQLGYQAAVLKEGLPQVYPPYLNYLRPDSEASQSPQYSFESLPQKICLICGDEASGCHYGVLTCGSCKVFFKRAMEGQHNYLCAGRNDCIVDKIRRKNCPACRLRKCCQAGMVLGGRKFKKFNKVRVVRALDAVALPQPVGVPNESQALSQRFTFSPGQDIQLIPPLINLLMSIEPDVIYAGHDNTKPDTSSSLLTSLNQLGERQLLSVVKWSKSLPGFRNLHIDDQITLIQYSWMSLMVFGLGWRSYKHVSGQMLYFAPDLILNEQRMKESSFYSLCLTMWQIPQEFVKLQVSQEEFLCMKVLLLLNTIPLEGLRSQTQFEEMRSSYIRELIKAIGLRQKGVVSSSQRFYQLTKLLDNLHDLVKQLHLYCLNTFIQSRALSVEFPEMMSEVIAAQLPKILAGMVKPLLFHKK
Sequence of Thyrotropin receptor (Homo sapiens) (P16473 whole entry, looked up): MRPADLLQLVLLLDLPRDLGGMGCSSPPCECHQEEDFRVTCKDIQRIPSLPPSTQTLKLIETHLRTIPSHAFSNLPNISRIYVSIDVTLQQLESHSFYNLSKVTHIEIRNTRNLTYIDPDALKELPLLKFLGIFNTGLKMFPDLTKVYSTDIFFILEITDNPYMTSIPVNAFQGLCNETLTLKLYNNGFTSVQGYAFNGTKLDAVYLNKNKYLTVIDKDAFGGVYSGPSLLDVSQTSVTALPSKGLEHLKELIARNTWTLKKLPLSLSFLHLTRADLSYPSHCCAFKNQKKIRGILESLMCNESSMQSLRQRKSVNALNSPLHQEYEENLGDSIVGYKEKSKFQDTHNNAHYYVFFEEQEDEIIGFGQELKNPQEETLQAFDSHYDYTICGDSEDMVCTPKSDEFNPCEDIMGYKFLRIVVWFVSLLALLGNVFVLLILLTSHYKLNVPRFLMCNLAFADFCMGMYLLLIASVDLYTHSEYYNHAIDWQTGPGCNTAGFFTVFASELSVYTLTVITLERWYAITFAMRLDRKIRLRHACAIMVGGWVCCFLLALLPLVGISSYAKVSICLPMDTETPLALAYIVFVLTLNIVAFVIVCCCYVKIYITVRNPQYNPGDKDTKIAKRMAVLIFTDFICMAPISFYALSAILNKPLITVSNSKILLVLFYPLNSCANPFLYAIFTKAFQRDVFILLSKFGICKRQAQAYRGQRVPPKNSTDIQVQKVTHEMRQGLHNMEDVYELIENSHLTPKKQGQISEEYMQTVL
Sequence of Estrogen receptor (Homo sapiens) (P03372 whole entry, looked up): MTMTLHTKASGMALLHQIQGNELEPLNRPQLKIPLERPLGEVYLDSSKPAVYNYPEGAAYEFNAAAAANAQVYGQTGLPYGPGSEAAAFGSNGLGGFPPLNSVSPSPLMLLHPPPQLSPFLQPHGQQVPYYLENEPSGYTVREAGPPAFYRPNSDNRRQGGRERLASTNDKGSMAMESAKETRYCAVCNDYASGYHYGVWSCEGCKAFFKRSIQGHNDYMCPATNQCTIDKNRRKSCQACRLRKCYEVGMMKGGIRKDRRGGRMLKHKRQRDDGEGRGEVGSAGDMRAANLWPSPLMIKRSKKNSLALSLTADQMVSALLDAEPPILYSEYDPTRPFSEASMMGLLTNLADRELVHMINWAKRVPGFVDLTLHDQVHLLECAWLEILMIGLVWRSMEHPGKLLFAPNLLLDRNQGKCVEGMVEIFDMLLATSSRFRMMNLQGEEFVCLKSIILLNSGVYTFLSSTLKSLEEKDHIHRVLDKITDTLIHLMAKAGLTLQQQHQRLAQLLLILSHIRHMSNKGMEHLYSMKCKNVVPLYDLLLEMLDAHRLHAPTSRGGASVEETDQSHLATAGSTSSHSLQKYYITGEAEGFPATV
Sequence of Estrogen receptor beta (Homo sapiens) (Q92731 whole entry, looked up): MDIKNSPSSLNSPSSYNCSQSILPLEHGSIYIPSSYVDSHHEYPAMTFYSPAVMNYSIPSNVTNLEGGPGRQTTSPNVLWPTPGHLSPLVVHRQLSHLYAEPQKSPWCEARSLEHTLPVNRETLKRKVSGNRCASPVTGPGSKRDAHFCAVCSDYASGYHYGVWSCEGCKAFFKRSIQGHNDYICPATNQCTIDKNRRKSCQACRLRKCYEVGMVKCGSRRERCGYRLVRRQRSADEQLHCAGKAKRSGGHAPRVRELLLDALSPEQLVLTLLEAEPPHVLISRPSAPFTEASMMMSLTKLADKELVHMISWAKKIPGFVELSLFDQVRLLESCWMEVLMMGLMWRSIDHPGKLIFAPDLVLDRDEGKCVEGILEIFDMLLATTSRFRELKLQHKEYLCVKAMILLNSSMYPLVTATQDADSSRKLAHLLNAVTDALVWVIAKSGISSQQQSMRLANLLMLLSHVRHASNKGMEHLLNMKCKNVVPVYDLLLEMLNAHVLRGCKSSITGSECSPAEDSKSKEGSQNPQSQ

| SMILES | outcome [1] | Potency [2] | Potency [3] | outcome [4] | Potency [5] | Potency [6] | Potency [7] | Potency [8] | Potency [9] | Potency [10] | outcome [11] | Potency [12] | Potency [13] | Potency [14] | Potency [15] | Potency [16] | Potency [17] | Potency [18] | Potency [19] | Potency [20] |
| --- | --- | --- | --- | --- | --- | --- | --- | --- | --- | --- | --- | --- | --- | --- | --- | --- | --- | --- | --- | --- |
| CC(=O)CC(=O)Nc1ccccc1C | inactive | inactive | inactive | inactive | inactive | inactive | inactive | inactive | inactive | inactive | inactive | inactive | inactive | inactive | inactive | inactive | inactive | inactive |  |  |
| N[C@@H](Cc1cc(I)c(Oc2cc(I)c(O)c(I)c2)c(I)c1)C(=O)O | inactive | inactive | inactive | inactive | inactive | inactive | inactive | inactive | inactive | inactive | inactive | inactive | inactive | inactive | inactive | inactive |  | inactive |  |  |
| CC(C)(N)CO | inactive | inactive | inactive | inactive | inactive | inactive | inactive | inactive | inactive | inactive | inactive | inactive | inactive | inactive | inactive | inactive | inactive | inactive | inactive |  |
| CCC(O)OCCCOC (centres undefined) | inactive | 22.2 µM (active) and inactive | 28 µM (active) and inactive | inactive | inactive | inactive | inactive | inactive | inactive | inactive | inactive | inactive | inactive | inactive | inactive | inactive | inactive | inactive |  |  |
| O=C(O)c1cc(=O)c2c(OCC(O)COc3cccc4oc(C(=O)O)cc(=O)c34)cccc2o1 | inactive | inactive | inactive | inactive | inactive | inactive | inactive | inactive | inactive | inactive | inactive | inactive | inactive | inactive | inactive | inactive | inactive | inactive |  |  |
| CC(c1cc2ccccc2s1)N(O)C(N)=O (centres undefined) | inactive | inactive | inactive | inactive | inactive | inactive | inactive | inactive | inactive | inactive |  |  | inactive | inactive | inactive | inactive | inactive | inactive |  | inactive |
| CCCCC(CC)CO (centres undefined) | inactive | inactive | inactive | inactive | inactive | inactive | inactive | inactive | inactive | inactive | inactive | inactive | inactive | inactive | inactive | inactive | inactive | inactive |  |  |
| CC(=O)CC(=O)Nc1ccccc1 | inactive | inactive | inactive | inactive | inactive | inactive | inactive | inactive | inactive | inactive | inactive | inactive | inactive | inactive | inactive | inactive | inactive | inactive |  |  |
| O=C(CC(C(=O)OC1CCCCC1)S(=O)(=O)O)OC1CCCCC1 (centres undefined) | inactive | inactive | inactive | inactive | inactive | inactive | inactive | inactive | inactive | inactive | inactive | inactive | inactive | inactive | inactive | inactive | inactive | inactive |  |  |
| Cc1cccc(O)c1 | inactive | inactive | inactive | inactive | inactive | inactive | inactive | inactive | inactive | inactive |  |  | inactive | inactive | inactive | inactive | inactive | inactive |  |  |
| CC1CCC(C(C)C)C(O)C1 (centres undefined) | inactive | inactive | inactive | inactive | inactive | inactive | inactive | inactive | inactive | inactive | inactive | inactive | inactive | inactive | inactive | inactive | inactive | inactive |  | inactive |
| Nc1cc([N+](=O)[O-])ccc1O | inactive | 48.6 µM (active) | inactive | inactive | inactive |  |  | 48.6 µM (active) and 54.2 µM (active) | inactive | inactive | inactive |  | 43.3 µM (active) and 27.2 µM (active) | inactive | inactive | inactive | inactive | inactive |  | inactive |
| Cc1ccc(S(N)(=O)=O)cc1 | inactive | inactive | inactive | inactive | inactive |  |  | inactive | inactive | inactive | inactive | inactive | inactive | inactive | inactive | inactive | inactive | inactive |  |  |
| Oc1cccc2ccccc12 | inactive | inactive | inactive | inactive | 6.28 µM (active) and 15.4 µM (active) | inactive |  | inactive | inactive | inactive | inactive | inactive | inactive | inactive | 28 µM (active) and 43.3 µM (active) | inactive | inactive | inactive |  |  |
| CSCCC=O | inactive | inactive | inactive | inactive | inactive | inactive | inactive | inactive | inactive | inactive |  |  | inactive | inactive | inactive | inactive | inactive | inactive |  |  |
| c1ccc(OCCOc2ccccc2)cc1 | inactive | inactive | inactive | inactive |  | inactive | inactive | inactive | inactive | inactive | inactive | inactive | inactive | inactive | inactive | inactive | inactive | inactive | inactive |  |
